We go through 3 molecules from PubChem BioAssay (EPA / NIEHS).

Assay [1] in a line: ATG_E_Box_CIS: Attagene CIS-FACTORIAL HepG2 Assay for human Enhancer Box (E-box) (AID 2282936). As to conditions: HepG2 E-box cis-reporter transcription, actives raise or lower the signal. In a few lines:
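Endogenous transcription factor activity was sensed in human HepG2 liver cells through transfected cis-promoter reporter units. After 24 h of dosing, total RNA was reverse-transcribed and reporter cDNA resolved by capillary electrophoresis.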

A short description of assay [2]: ATG_M_61_CIS: Attagene CIS-FACTORIAL HepG2 Assay for M61 Transcription Factor (Internal Marker) (AID 2282937). As to conditions: HepG2 Attagene CIS-FACTORIAL M61 internal marker reporter; actives raise or lower the signal. The gist of the method: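 Background-control endpoint: HepG2 cells with cis-regulated reporter constructs, 24 h exposure, reporter mRNA detected via fluorescent primer extension and capillary electrophoresis; values from bidirectional fitting with DMSO baseline.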

Assay [3] is described as follows: ATG_EGR_CIS: Attagene CIS-FACTORIAL HepG2 Assay for human Early Growth Response 1 (EGR1) (AID 2282938). As to conditions: HepG2 Attagene CIS-FACTORIAL EGR reporter mRNA; actives raise or lower the signal. The gist of the method:
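Endpoint derived by bidirectional fitting versus DMSO vehicle. Method: cis-promoter reporter units transfected into HepG2, 24 h dosing, RNA isolation, RT-PCR with 6-FAM primer extension and HpaI digestion, then capillary electrophoresis fluorescence detection.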

Assay [4] can be described thus: ATG_M_19_CIS: Attagene CIS-FACTORIAL HepG2 Assay for M19 Transcription Factor (Internal Marker) (AID 2282939). As to conditions: HepG2 Attagene CIS-FACTORIAL M19 internal marker reporter; actives raise or lower the signal. The gist of the method:
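Internal marker readout, fitted in both directions against DMSO, from HepG2 cells carrying transfected cis-element reporter constructs; RT-PCR and capillary electrophoresis of reporter mRNA after 24 h exposure.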

A short description of assay [5]: ATG_Ets_CIS: Attagene CIS-FACTORIAL HepG2 Assay for human Erythroblast Transformation Specific (ETS) (AID 2282941). As to conditions: HepG2 ETS cis-reporter transcription; AC50: actives raise or lower the signal unless noted; outcome: actives raise or lower the signal unless noted. In a few lines: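 RT-PCR/capillary electrophoresis fluorescence read-out of reporter mRNA; HepG2 transient multi-reporter transfection; 24 h compound exposure; gain or loss of signal fitted bidirectionally relative to DMSO.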

Assay [6] has as its target Hepatocyte nuclear factor 3-beta (Homo sapiens) (UniProt Q9Y261). Description: ATG_FoxA2_CIS: Attagene CIS-FACTORIAL HepG2 Assay for human Forkhead box A2 (FOXA2) (AID 2282942). The following applies: HepG2 cis-reporter transcription factor activity, 24 h; actives raise or lower the signal. The gist of the method:
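Measured: reporter mRNA induction or loss in HepG2 transiently carrying multiple cis-regulated reporter units, 24 h after dosing. Quantified by RT-PCR plus capillary electrophoresis, normalised to DMSO.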

Assay [7] is described as follows: ATG_FoxO_CIS: Attagene CIS-FACTORIAL HepG2 Assay for human Forkhead box O (FoxO) (AID 2282943). As to conditions: HepG2 Attagene cis-reporter, FoxO element, mRNA; actives raise or lower the signal. The gist of the method: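 Values reflect reporter mRNA induction or loss in HepG2 cells 24 h post-dosing, fitted bidirectionally with DMSO as negative control and baseline. Detection used RT-PCR and fluorescence capillary electrophoresis.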

Assay [8] in a line: ATG_GATA_CIS: Attagene CIS-FACTORIAL HepG2 Assay for human GATA Binding Protein (AID 2282944). The following applies: HepG2 GATA cis-element reporter, Attagene multiplex mRNA; actives raise or lower the signal. In a few lines: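 Reporter transcripts from a GATA cis-regulated unit, among multiplexed reporters in transfected HepG2 cells, were measured by RT-PCR with capillary electrophoresis after 24 h dosing. Induction or loss scored relative to DMSO.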

The nature of assay [9]: ATG_GLI_CIS: Attagene CIS-FACTORIAL HepG2 Assay for human Zinc Finger Protein GLI1 (AID 2282945). The following applies: HepG2, Attagene cis-factorial reporter mRNA, GLI element; actives raise or lower the signal. The gist of the method:
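HepG2 cells transiently transfected with cis-promoter multiplexed reporter units report endogenous transcription factor activity. After 24 h chemical exposure, reporter mRNA was quantified by RT-PCR, 6-FAM labelling, HpaI digestion and capillary electrophoresis, with bidirectional fitting against DMSO.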

The target in assay [10] is Bile acid receptor (Homo sapiens) (UniProt Q96RI1). Description: ATG_IR1_CIS: Attagene CIS-FACTORIAL HepG2 Assay for human Nuclear Receptor Subfamily 1 Group H Member 4 (NR1H4), IR1 submotif (AID 2282946). As to conditions: IR1 reporter transcription, actives raise or lower the signal. The gist of the method: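 Readout: reporter transcript levels by RT-PCR with fluorescent capillary electrophoresis, from HepG2 cells transiently transfected with multiplexed cis-regulated reporters and dosed 24 h. Gain- or loss-of-signal fitted versus DMSO negative control.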

The nature of assay [11]: ATG_GRE_CIS: Attagene CIS-FACTORIAL HepG2 Assay for human Glucocorticoid Response Elements (GRE) (AID 2282947). The following applies: HepG2 GRE cis-reporter, Attagene multiplex mRNA; AC50: actives raise or lower the signal unless noted; outcome: actives raise or lower the signal unless noted. The gist of the method: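 Cells (HepG2) bearing transfected cis-promoter reporter transcription units were treated with chemical for 24 hours. Reporter mRNA was measured via RT-PCR with capillary electrophoresis, and activity was fitted in both directions relative to DMSO.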

The nature of assay [12]: ATG_ISRE_CIS: Attagene CIS-FACTORIAL HepG2 Assay for human Interferon Regulatory Factor 1 (IRF1) binding to an Interferon-Stimulated Response Element (ISRE) (AID 2282948). The following applies: HepG2 ISRE cis-reporter (Attagene), mRNA transcription readout; actives raise or lower the signal. The gist of the method: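 Read-out: fluorescent RT-PCR products resolved by capillary electrophoresis, reporting endogenous transcription factor activity via ISRE-driven reporter mRNA in transfected HepG2 cells dosed for 24 h; gain or loss fitted relative to DMSO.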

A short description of assay [13]: ATG_M_32_CIS: Attagene CIS-FACTORIAL HepG2 Assay for M32 Transcription Factor (Internal Marker) (AID 2282949).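 Also: background control marker of the multiplexed CIS panel rather than a real target.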 As to conditions: HepG2 Attagene cis-factorial M32 reporter, mRNA; actives raise or lower the signal. The gist of the method: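 HepG2 transfectants (cis-regulated reporter transcription units) dosed 24 h. Reporter mRNA by RT-PCR plus CE, analysed as gain or loss relative to DMSO.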

A short description of assay [14]: ATG_M_06_CIS: Attagene CIS-FACTORIAL HepG2 Assay for M06 Transcription Factor (Internal Marker) (AID 2282950). As to conditions: HepG2 Attagene CIS-FACTORIAL M06 internal marker reporter; actives raise or lower the signal. The gist of the method:
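Serves as a background control readout. Transfected HepG2 exposed to compounds for 24 h, then reporter transcripts quantified by fluorescent RT-PCR and capillary electrophoresis. Both directions fitted against DMSO baseline.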

Assay [15] concerns the target Hypoxia-inducible factor 1-alpha (Homo sapiens) (UniProt Q16665). Description: ATG_HIF1a_CIS: Attagene CIS-FACTORIAL HepG2 Assay for human Hypoxia Inducible Factor 1 (HIF1A) (AID 2282951). As to conditions: HepG2 Attagene cis-factorial HIF1a reporter transcription; actives raise or lower the signal. The gist of the method:
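Dosed 24 h, transfected HepG2 cells yielded total RNA whose reporter transcripts were RT-PCR-amplified and sized by capillary electrophoresis using fluorescent labelling; DMSO defined baseline, with gain and loss of signal both fitted.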

In assay [16] the target is Hepatocyte nuclear factor 6 (Homo sapiens) (UniProt Q9UBC0). Description: ATG_HNF6_CIS: Attagene CIS-FACTORIAL HepG2 Assay for human Hepatocyte Nuclear Factor 6 (HNF6) (AID 2282952). As to conditions: HepG2 Attagene cis-factorial HNF6 reporter transcription; actives raise or lower the signal. The gist of the method: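 Using cis-element reporters in HepG2 liver cells, the assay tracks endogenous factor-driven transcription 24 h post-dosing. Signal comes from 6-FAM-labelled, HpaI-digested RT-PCR fragments, with gain or loss scored against DMSO.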

Assay [17] has as its target Heat shock factor protein 1 (Homo sapiens) (UniProt Q00613). Description: ATG_HSE_CIS: Attagene CIS-FACTORIAL HepG2 Assay for human Heat Shock Transcription Factor 1 (HSE) (AID 2282953). As to conditions: HepG2 HSE cis-reporter, Attagene RNA transcription; actives raise or lower the signal. In a few lines:
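Endogenous transcription factor activity in transiently transfected HepG2, read as reporter mRNA by RT-PCR with fluorescent capillary electrophoresis after 24 h. Gain or loss of signal fitted versus DMSO baseline.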

The nature of assay [18]: ATG_MRE_CIS: Attagene CIS-FACTORIAL HepG2 Assay for human Metal Responsive Element (MRE) (AID 2282954). As to conditions: HepG2 MRE cis-reporter transcription, Attagene multiplex; actives raise or lower the signal. In a few lines: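 Cells were transfected with cis-promoter reporter transcription units, then dosed for 24 h. RNA was reverse-transcribed, amplified, fluorescently labelled and resolved by capillary electrophoresis, and activity was fitted in both directions relative to DMSO.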

A short description of assay [19]: ATG_PBREM_CIS: Attagene CIS-FACTORIAL HepG2 Assay for human Phenobarbital-responsive Enhancer Module (PBREM) (AID 2282955). As to conditions: HepG2 PBREM cis-reporter, Attagene multiplexed transcription; actives raise or lower the signal. The gist of the method:
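Transfected liver-derived HepG2 cells exposed 24 h; PBREM reporter transcript quantified via RT-PCR and capillary electrophoresis, with activity in either direction referenced to DMSO.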

The source made the active and inactive calls. The calls were made as follows: active = hit-call score of the fitted dose curve at least 0.9, where 1 is the maximum; inactive = score below 0.9.

Chain of Bile acid receptor (Homo sapiens) (Q96RI1 whole entry, looked up): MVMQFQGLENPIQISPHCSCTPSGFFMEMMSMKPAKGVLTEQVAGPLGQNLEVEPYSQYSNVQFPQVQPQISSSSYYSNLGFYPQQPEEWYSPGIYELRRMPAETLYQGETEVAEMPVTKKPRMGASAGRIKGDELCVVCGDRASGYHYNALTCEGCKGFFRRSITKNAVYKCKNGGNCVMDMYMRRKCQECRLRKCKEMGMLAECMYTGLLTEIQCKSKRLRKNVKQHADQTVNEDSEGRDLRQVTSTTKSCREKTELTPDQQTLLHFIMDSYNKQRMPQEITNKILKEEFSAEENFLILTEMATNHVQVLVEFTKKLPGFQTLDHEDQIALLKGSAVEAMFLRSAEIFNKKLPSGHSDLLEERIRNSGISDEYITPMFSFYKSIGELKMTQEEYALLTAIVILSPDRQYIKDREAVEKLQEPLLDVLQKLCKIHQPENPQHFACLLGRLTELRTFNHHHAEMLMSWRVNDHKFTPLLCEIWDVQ
Chain of Hypoxia-inducible factor 1-alpha (Homo sapiens) (Q16665 whole entry, looked up): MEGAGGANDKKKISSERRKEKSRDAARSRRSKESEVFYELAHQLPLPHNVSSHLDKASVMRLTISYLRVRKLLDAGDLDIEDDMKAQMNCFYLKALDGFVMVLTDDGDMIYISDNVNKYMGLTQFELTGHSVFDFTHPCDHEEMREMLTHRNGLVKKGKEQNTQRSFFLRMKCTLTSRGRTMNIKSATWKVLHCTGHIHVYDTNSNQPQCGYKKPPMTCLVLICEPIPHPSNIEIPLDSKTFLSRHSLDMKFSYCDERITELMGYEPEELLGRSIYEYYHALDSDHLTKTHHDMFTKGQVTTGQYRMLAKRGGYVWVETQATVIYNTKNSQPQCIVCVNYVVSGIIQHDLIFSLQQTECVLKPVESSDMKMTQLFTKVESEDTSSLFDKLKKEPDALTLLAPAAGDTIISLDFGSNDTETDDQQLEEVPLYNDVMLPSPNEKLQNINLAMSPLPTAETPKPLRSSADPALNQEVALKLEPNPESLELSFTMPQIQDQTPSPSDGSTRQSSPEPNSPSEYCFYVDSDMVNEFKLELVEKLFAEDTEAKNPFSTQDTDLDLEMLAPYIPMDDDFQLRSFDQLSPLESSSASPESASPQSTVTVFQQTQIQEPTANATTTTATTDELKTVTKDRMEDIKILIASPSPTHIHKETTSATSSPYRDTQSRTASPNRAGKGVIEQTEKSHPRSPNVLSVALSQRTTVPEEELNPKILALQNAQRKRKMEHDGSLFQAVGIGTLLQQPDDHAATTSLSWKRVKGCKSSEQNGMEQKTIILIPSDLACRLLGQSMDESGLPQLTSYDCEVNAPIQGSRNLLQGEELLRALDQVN
Chain of Heat shock factor protein 1 (Homo sapiens) (Q00613 whole entry, looked up): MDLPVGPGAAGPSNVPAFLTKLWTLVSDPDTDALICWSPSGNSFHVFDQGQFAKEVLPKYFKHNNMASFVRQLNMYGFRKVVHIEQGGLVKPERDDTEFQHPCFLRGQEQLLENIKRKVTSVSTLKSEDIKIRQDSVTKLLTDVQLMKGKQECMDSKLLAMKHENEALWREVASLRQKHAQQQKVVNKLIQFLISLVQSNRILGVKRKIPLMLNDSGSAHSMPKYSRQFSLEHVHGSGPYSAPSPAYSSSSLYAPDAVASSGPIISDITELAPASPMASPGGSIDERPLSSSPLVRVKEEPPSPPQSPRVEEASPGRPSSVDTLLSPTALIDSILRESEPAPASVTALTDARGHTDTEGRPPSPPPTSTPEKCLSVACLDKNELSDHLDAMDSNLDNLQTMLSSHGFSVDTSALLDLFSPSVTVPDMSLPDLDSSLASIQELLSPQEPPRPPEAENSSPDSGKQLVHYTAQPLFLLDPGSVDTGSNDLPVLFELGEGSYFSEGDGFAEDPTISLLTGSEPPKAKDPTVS
Chain of Hepatocyte nuclear factor 3-beta (Homo sapiens) (Q9Y261 whole entry, looked up): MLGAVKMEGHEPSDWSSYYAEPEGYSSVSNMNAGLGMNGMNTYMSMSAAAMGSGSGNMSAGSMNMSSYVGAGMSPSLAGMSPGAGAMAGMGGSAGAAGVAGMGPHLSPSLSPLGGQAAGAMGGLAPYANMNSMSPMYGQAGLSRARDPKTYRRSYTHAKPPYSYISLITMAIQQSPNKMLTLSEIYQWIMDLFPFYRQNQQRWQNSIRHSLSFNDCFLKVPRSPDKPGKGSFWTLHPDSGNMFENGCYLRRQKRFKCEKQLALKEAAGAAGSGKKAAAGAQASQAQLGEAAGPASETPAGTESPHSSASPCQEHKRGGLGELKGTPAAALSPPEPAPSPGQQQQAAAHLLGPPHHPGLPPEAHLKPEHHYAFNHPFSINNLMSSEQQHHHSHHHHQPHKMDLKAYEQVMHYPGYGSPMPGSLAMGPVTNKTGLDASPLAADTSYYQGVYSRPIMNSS
Chain of Hepatocyte nuclear factor 6 (Homo sapiens) (Q9UBC0 whole entry, looked up, the tested form may be a part): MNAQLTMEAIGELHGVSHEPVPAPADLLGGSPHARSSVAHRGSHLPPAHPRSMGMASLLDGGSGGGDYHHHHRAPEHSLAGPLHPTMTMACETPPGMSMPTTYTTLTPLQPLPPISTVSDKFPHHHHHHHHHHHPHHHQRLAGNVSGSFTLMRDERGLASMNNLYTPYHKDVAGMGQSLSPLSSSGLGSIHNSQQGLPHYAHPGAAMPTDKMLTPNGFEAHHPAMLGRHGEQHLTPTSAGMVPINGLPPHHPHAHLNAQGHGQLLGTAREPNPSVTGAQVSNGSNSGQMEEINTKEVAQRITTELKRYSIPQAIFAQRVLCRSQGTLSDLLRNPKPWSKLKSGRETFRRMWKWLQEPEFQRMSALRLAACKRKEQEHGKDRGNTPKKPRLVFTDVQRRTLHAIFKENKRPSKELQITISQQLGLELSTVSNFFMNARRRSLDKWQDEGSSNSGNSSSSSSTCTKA

Turning to `CCOC(OCC)C(=O)c1ccccc1`, the result in assay [1], in [2], in [3], in assay [4], in assay [5] and in assay [6] was inactive. For the same molecule, the molecule was called inactive in [7], in assay [8], in [9], in assay [10], in assay [11] and in assay [12]. In addition, the molecule was classed as inactive in [13], in assay [14], in assay [15], in [16], in [17] and in assay [18]. Moreover, the outcome in assay [19] was inactive.
As to `CCC(C)c1nccnc1OC` (configuration not stated), the outcome in assay [1], in assay [2], in [3], in assay [4], in assay [5] and in [6] was inactive. For the same molecule, the molecule was called inactive in assay [7], in [8], in [9], in assay [10], in [11] and in assay [12]. In addition, the result in assay [13], in assay [14], in assay [15], in assay [16], in assay [17] and in assay [18] was inactive. In assay [19], the result was inactive.
By AC50 is commonly meant the concentration at which the activity in the assay is half-maximal. Turning to `Cc1[nH]nc2c1N=C(c1ccccc1Cl)c1cc([N+](=O)[O-])ccc1N2`, the outcome in assay [1], in assay [2], in assay [3], in [4], in [5] and in assay [6] was inactive. In addition, the outcome in assay [7], in [8], in assay [9], in assay [11], in [13] and in [14] was inactive. Moreover, the result in assay [15], in [16], in [17], in [18] and in assay [19] was inactive. Further, the AC50 in [10] was 2.08 µM (active); in assay [12], 2.9 µM (active).
